According to ChEMBL document CHEMBL4513216, “Probing the Open Global Health Chemical Diversity Library for Multistage-Active Starting Points for Next-Generation Antimalarials” (ACS Infect Dis, 2020):
The campaign covered roughly 69,000 compounds. About 8,600 (12%) showed an effect of 50% or more. Only a selection was taken, and strong results are over-represented in it overall.

Test system: Plasmodium berghei
Experiment: Screen against P. berghei liver stage (PbLuc), transformed with Luciferase, at 10uM
Assay type: functional, HepG2
Settings: tested at 10 uM

SMILES	INHIBITION [%]
CCCN1CCCC1c1nc(Cc2ccc(F)cc2)no1 (stereo unspecified)	23.5
Cn1cc(CCNC(=O)CCc2ccc3c(c2)OCO3)cn1	31.3
COCc1ncc(-c2nccn2CCn2cnnc2)cn1	-0.614
Cc1nc(C)c(C)c(N2CCC3(CCOC3)C2)n1 (stereo unspecified)	-129
COc1cccc(N2CCN(C(=O)c3noc4c3CCCCC4)CC2)c1	10.1
CCN1CCCC(c2nc(O)c3cc(C)ccc3n2)C1 (stereo unspecified)	16.8
CCOC(=O)c1ccc(S(=O)(=O)NCc2cccnc2N(C)C)cc1	83.2
CN(C)Cc1cnn(-c2ccccc2C(=O)N(C)Cc2ccccc2)c1	-52.6
COC(=O)C(c1cc(F)ccc1F)N(C)C(=O)c1cnccn1 (stereo unspecified)	48.4
CC(=O)N1CCCC(c2nccnc2-c2ccc(CO)cc2)C1 (stereo unspecified)	20.2
Cc1nn(C)c(Cl)c1C1CCCN1CC(=O)N1CCCCC1 (stereo unspecified)	-3.21
Cc1noc(C)c1CN(C)C(=O)c1nc(N2CCCC2)ncc1Cl	61.9
NC(=O)C(CNC(=O)CCc1ccccc1)Cc1ccc(F)cc1 (stereo unspecified)	33.4
CSc1ccc(CN(C(=O)c2cc(=O)[nH]c(=O)[nH]2)C2CC2)cc1	59.1
Cc1ccc2oc(CNC(C)c3nnc4n3CCCC4)cc2c1 (stereo unspecified)	50.1
O=C1CCC(c2nc(C3CCN(C(=O)C4CC4)CC3)no2)N1 (stereo unspecified)	14
Cc1ccccc1CNCc1cc(Cl)ccc1O	15
COc1cc(NCc2ncc[nH]2)ccc1Br	74.4
CCCc1ccc(S(=O)(=O)NCCNC(=O)c2ccoc2)cc1	5.05
Cc1ccc(Cl)cc1NCc1nc2[nH]c(C)c(C)c(=O)n2n1	18.3
Cc1ccc(CN2CCCn3c(nc(CN4CCCC4)cc3=O)C2)s1	43.2
Cc1cc(C(=O)N2CCN(c3nc4c(C(C)C)cccc4s3)CC2)no1	90.4

SMILES	INHIBITION [%]
CN1CCC(c2cccc(Cc3ccc(C(F)(F)F)cc3)n2)CC1	85.7
CCC(=O)N1CCN(C(=O)Nc2ccc(Cl)cc2)[C@H]2CS(=O)(=O)C[C@H]21	61
CC(C)(C)n1cc(C#N)cc1NC(=O)CCNC(=O)c1ccco1	26.5
Cc1cc(-c2c[nH]nc2C2CCCCN2C(=O)c2ccccc2)on1 (stereo unspecified)	23
COCCCNC(=O)CN(C)C(C)c1nc(C)no1 (stereo unspecified)	14.6
CCc1ncc(CN2CCC(O)(c3ccccc3F)CC2)cn1	18.2
COc1cccc(-c2n[nH]cc2C(=O)NC(C)CC(=O)O)c1 (stereo unspecified)	42.3
CCn1cnnc1C1CCN(C(=O)c2cc(F)ccc2OC)CC1	33.3
Cc1cccc(-n2nnnc2C2(NCc3ccco3)CCCCC2)c1	28.7
CCn1cnnc1CNS(=O)(=O)N1CCCC1c1ccc(C)o1 (stereo unspecified)	2.79
CSCCC(NC(=O)C1CC1)C(=O)N(C)Cc1ccsc1 (stereo unspecified)	42.6
Cc1ccc(C(=O)N2CCCN(Cc3cccs3)CC2)n1C	6.683
Cc1noc(CNC2CCCN(Cc3noc(C4CC4)n3)C2)n1 (stereo unspecified)	-52.5
CC(NC(=O)COC1CCCC1)c1nc(-c2ccccc2)c[nH]1 (stereo unspecified)	-43.3
CCC(O)Cn1cc(C2=CCN(Cc3cc(O)nc(C)n3)CC2)cn1 (stereo unspecified)	52
CC(C)(CCS(C)(=O)=O)CNC(=O)NC1CCCCC1(C)C (stereo unspecified)	-11.1
O=c1ccc2c(n1Cc1cccnc1)CCN(Cc1ccoc1)CC2	-110
O=C(NC1CC1)c1ccn(COc2c(Cl)cccc2Cl)n1	43.3
CCOCc1cnc2n1CCN(C(=O)C1=CCCC1)C2C (stereo unspecified)	5.96
CCOCCN1CCN(CC(O)c2ccc(OC)cc2)CC1 (stereo unspecified)	-9.39
CCSCCC(=O)N1CCc2[nH]nc(COc3ccccc3)c2C1	10.9
COC(C)(C)CNC(=O)N1CCC(n2ccc(C(F)(F)F)n2)CC1	33.7

SMILES	INHIBITION [%]
COCCN1CCn2cc(CNC(=O)c3cnn(C)c3)nc2C1	16.8
COc1cccc(CN(C)C(=O)NCc2c(C)cc(C)[nH]c2=O)c1	22.3
O=c1[nH]c(-c2ccncc2)ncc1-c1ccnc(NC2CC2)n1	18.9
C1CC(c2nnc(CN3CCCC3c3noc(C4CC4)n3)o2)C1 (stereo unspecified)	-7.13
COc1ccc(C(=O)N2CCC(Oc3ccccc3)(C(=O)O)CC2)o1	50.1
CN1N=C(C(=O)N2CCCC(n3ccnc3)C2)CCC1=O (stereo unspecified)	21.6
NC(=O)CN1CCCN(C(=O)Cc2ccc(F)cc2)CC1	5.03
Cc1cccc(-n2ncc(C(=O)N3CCn4c(C)nnc4C3)c2C)c1	60.6
COc1ccc(C(C)NCCC(N)=O)cc1F (stereo unspecified)	49.4
O=C(c1cccs1)N1CCOCC2(C1)CN(c1cccnc1)C(=O)CO2 (stereo unspecified)	0.618
Cc1ccc(N2CCC3(CCCN3Cc3ccn(C)n3)CC2)nn1	53.9
CC(C)(C)C(=O)N1CCCC(c2ncncc2-c2ccncc2)C1 (stereo unspecified)	49.6
CC1=C(C(=O)N(C)Cc2n[nH]c3c2CCCCC3)C(C)NC(=O)N1 (stereo unspecified)	17.5
Cc1cccc(C(=O)N2C[C@@H]3OCCN(C(C)C)[C@@H]3C2)n1	18.8
CCCc1noc(CN2CCCCC2Cn2cncn2)n1 (stereo unspecified)	27.2
CCc1nc(CN(C)C2CCN(CCn3cccn3)C2)no1 (stereo unspecified)	14.1
Cc1nccc(C2CCCN(C(=O)c3cncnc3)C2)n1 (stereo unspecified)	-38.3
O=C(NCC1(O)CCSC1)c1ccoc1 (stereo unspecified)	86.7
CC(C)Nc1nc2c(cc1C(=O)NCC1CC1)CCN(C)CC2	34.1
O=C(NCCc1cc(F)ccc1F)NCC(O)C1CC1 (stereo unspecified)	14.9
Cc1ccc(-c2nnc(SCC(=O)O)n2-c2ccc(C)cc2)cc1	33.5
N#Cc1cccnc1N1CCCN(C(=O)CCc2nccs2)CC1	-19.4

SMILES	INHIBITION [%]
Cc1cccc(-c2noc(CN3CC(n4cccn4)C3)n2)c1	14.1
CC(C)c1cccc(N2CCCC3(CCC(=O)N(C4CC4)C3)C2)n1 (stereo unspecified)	50.5
Cc1cnn(CC2CCCCN2C(=O)c2cccnc2N(C)C)c1 (stereo unspecified)	15.5
CC(CNC(=O)N1CCNC(=O)CC1)Cc1cccs1 (stereo unspecified)	51.1
CNC(=O)[C@H]1C[C@H]2OCC[C@H]2N(CC2CCOCC2)C1	10.5
O=C(N1CCOCC1)[C@@]12CCO[C@@H]1CCN(CC1CCC1)C2	22.2
O=C(CCNc1ncccn1)Nc1ccc(Cn2cncn2)cc1	-4.56
CCC[C@H]1CN(c2nccc(NCC)n2)C[C@@H]1NS(=O)(=O)N(C)C	48.7
c1ccc2ncc(CC3CNCCOC3)cc2c1 (stereo unspecified)	3.48
COc1ncccc1CN1CCc2[nH]nc(C(=O)N3CCCC3C)c2C1 (stereo unspecified)	-12.2
O=C1CCC2(CCC(NCc3ccc4c(c3)OCO4)CC2)N1 (stereo unspecified)	30.9
CC(NCc1cccc(S(=O)(=O)N(C)C)c1)c1cccnc1 (stereo unspecified)	21.9
Cc1cccc(N2CCN(CCNC(=O)C(C)n3cncn3)CC2)c1 (stereo unspecified)	55.5
Cc1cnc(N2C[C@@H]3[C@@H](C2)OCC(=O)N3CC2CC2)nc1	31.9
Cc1ccc2c(n1)N(CCN(C)C)CCN(C(=O)c1ccc[nH]1)C2	10.8
COc1ccc(-c2nc(C#N)c(N(C)C)o2)cc1S(=O)(=O)N1CCCC1	-35.5
Cc1cc(=O)n2ncnc2n1CC(O)c1ccccc1 (stereo unspecified)	62.9
c1ccc(-c2nc(CNC3CCCN(c4cccnn4)C3)no2)cc1 (stereo unspecified)	48.4
CN(C)C(=O)N1CCc2c(CNc3ncccn3)cncc2C1	6.38
COCC1CCN(c2nc(C(C)(C)C)nc3c2cnn3C)C1 (stereo unspecified)	50.1
CC[C@@H]1N(CC2CCC2)CCC[C@]12CCC(=O)N2Cc1ccncc1	-8.51
COc1ccc(OCc2sc(C3(O)CCCNCC3)nc2C)cc1 (stereo unspecified)	31.3

SMILES	INHIBITION [%]
CCc1cc(NCC(O)CN2CCCCC2)ncn1 (stereo unspecified)	27.4
COc1cc(CNC(C)Cn2cccn2)cc2c1OCO2 (stereo unspecified)	12.6
CCn1nc(C)c(NC(=O)CN2CC[C@@H](F)C2)c1C	24.5
Cc1cccc(OC2CCN(c3ncc(C#N)cc3Cl)CC2)n1	12.4
CC(C)C(=O)N1CCC2(CC1)COCCN2Cc1ccc(F)cc1	63.7
CCn1cc(CN2CCc3nc(-c4ccccn4)nc(O)c3C2)cn1	1.5
Cc1[nH]ccc1C(=O)N[C@H]1CN(CCO)C[C@@H]1C1CC1	9.89
O=C(NCCCn1ccnc1)NCC(c1ccco1)N1CCCCC1 (stereo unspecified)	-67.3
CO[C@H]1CO[C@@]2(CCCN(S(=O)(=O)c3ccccc3)C2)C1	42.7
CCn1cnnc1CNC(=O)c1cc(Cl)ccc1F	56.4
O=C(Nc1ccccc1)C1=CC2(CCNCC2)c2ccccc21	48.2
Cc1nc2c(c(NC3CCN(Cc4ccccc4)CC3)n1)CCNCC2	-4.28
O=C(NCc1ccco1)[C@H]1C[C@@H]2CCN(c3nncs3)C[C@H]2O1	13.5
COCC1c2c(cnn2C)CCN1Cc1ccc(C)o1 (stereo unspecified)	34.4
NC(=O)c1cccnc1N1CCN(c2ncnc3c2CCNC3)CC1	31.7
Cc1cc(C)c2c(NC(C)c3nncn3C3CCCC3)ncnc2n1 (stereo unspecified)	35.1
CC(C)COc1cncc(NCc2nnc3ccccn23)n1	64.3
CC(C)c1nc(CN2CCN(C(=O)CC3CCCCC3)CC2)no1	-3.21
